Records with an inconclusive call do not appear. A number with no mark means an inactive call. The source made the active and inactive calls. Calls follow the shape of the dose curve; as a rule, active = well fitted curve in the direction sought with a large enough effect; inconclusive = small, poorly fitted or top-dose-only effect, or another doubt; inactive = no such curve, though single readings can be large; an effect the other way counts as inactive or inconclusive.

This is an account of results in PubChem BioAssay (NCATS).

The subject of one test is TAB109. The test can be described thus: qHTS profiling for inhibitors of Plasmodium falciparum proliferation (AID 504749). Also: nearly all actives have a fitted effect of over 60% in size. Also: potency is read from the fitted curve at half-maximal effect. Particulars: P. falciparum in erythrocytes, SYBR Green DNA, 72 h; series mostly up to 28.7 µM. In short, it runs like this: (§1)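 Each compound contacts P. falciparum-infected red blood cells for 72 h at 37 C; lysis buffer (Tris, EDTA, saponin, Triton X, SYBR Green I) is added and fluorescence measured next morning; values normalized to controls.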
(In qHTS, concentration-response curves come from the screen itself.)

Another test deals with TAB165. The test is described as above. To be noted: P. falciparum in erythrocytes, SYBR Green DNA, 72 h; series mostly up to 28.7 µM. The procedure, abridged:
as §1

The next test deals with CRL-7250. The test is described as follows: Cytotoxic Profiling of Annotated Libraries Using Quantitative High-Throughput Screening (AID 1296008). Also: nearly all actives have a fitted effect of over 60% in size. As to max response: % is scaled to controls: 0 for no effect and ±100 for the full control effect. Particulars: Five cell lines viability, CellTiter-Glo ATP luminescence, 48-72 h; max response: hits give low values. The procedure, abridged:
(§2)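 Cells exposed to compounds for 48 or 72 hr at 37 degrees Celsius. Viability read as ATP-coupled luminescence with CellTiter-Glo after 10 min at room temperature.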
In general terms: In ATP-based viability assays light output follows the ATP content of the culture.

Test [1] has as its system HaCat. The test is described as above. Particulars: Five cell lines viability, CellTiter-Glo ATP luminescence, 48-72 h; max response: hits give low values. The procedure, abridged: as §2
In the next test the test system is KB-3-1. Described as above. To be noted: Five cell lines viability, CellTiter-Glo ATP luminescence, 48-72 h; max response: hits give low values. The procedure, abridged:
as §2

Test [2] has as its system NIH3T3. The description is as above. To be noted: Five cell lines viability, CellTiter-Glo ATP luminescence, 48-72 h; max response: hits give low values. The procedure, abridged: as §2
A further test relates to MCC-13. The test can be described thus: qHTS assay to identify novel small-molecules to repurpose for Merkel cell carcinoma treatment (AID 1296009). Also: nearly all actives have a fitted effect of over 60% in size. To be noted: MCC and control cell lines, CellTiter-Glo viability, 72 h; series mostly up to 46 µM. In short, it runs like this:
(§3)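 Dose-response viability screen; 72 hr exposure at 37 degree celsius; CellTiter-Glo added, 10 min room temperature, luminescence read; RLUs scaled between no-cell and DMSO wells.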

The subject of the next test is MCC-26. The test is described as above. Particulars: MCC and control cell lines, CellTiter-Glo viability, 72 h; series mostly up to 46 µM. In short, it runs like this: as §3
A further test relates to MKL-1. The test is described as above. To be noted: MCC and control cell lines, CellTiter-Glo viability, 72 h; series mostly up to 46 µM. In short, it runs like this: as §3
For the next test, the system named is MKL-2. The description is as above. Particulars: MCC and control cell lines, CellTiter-Glo viability, 72 h; series mostly up to 46 µM. In short, it runs like this: as §3
The test system of the next test is UISO. The description is as above. To be noted: MCC and control cell lines, CellTiter-Glo viability, 72 h; series mostly up to 46 µM. In short, it runs like this:
as §3

The test system of the next test is WaGa. Described as above. To be noted: MCC and control cell lines, CellTiter-Glo viability, 72 h; series mostly up to 46 µM. The procedure, abridged: as §3
The next test has as its system C33A. The test is described as follows: Primary qHTS to identify gynecologic anti-cancer compounds using libraries of approved drugs and bioactive compounds (AID 1345084). Also: % is scaled to controls: 0 for no effect and ±100 for the full control effect; nearly all actives have a fitted effect of over 55% in size. Particulars: Gynecologic cancer cell panel viability, ATPlite luminescence, 48 h; series mostly up to 57.5 µM. The procedure, abridged:
(§4)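 48 h compound exposure at 37 C, 5% CO2; five-point qHTS. ATPlite luminescence readout of cell ATP.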

For another test, the system named is CAOV3. The description is as above. To be noted: Gynecologic cancer cell panel viability, ATPlite luminescence, 48 h; series mostly up to 57.5 µM. In short, it runs like this: as §4
In a further test the test system is TAB113. The test is described as follows: qHTS profiling for inhibitors of Plasmodium falciparum proliferation (AID 504749). Also: nearly all actives have a fitted effect of over 60% in size. Also: potency is read from the fitted curve at half-maximal effect. Particulars: P. falciparum in erythrocytes, SYBR Green DNA, 72 h; series mostly up to 28.7 µM. The procedure, abridged:
as §1

In another test the test system is W2. The test is described as above. To be noted: P. falciparum in erythrocytes, SYBR Green DNA, 72 h; series mostly up to 28.7 µM. The procedure, abridged: as §1
Test [3] deals with HACAT. The test can be described thus: qHTS assay to identify novel small-molecules to repurpose for Merkel cell carcinoma treatment (AID 1296009). Also: nearly all actives have a fitted effect of over 60% in size. To be noted: MCC and control cell lines, CellTiter-Glo viability, 72 h; at 44.8 µM (top of the series) unless noted. In short, it runs like this: as §3
Test [4] has as its system NIH3T3. Described as above. Particulars: MCC and control cell lines, CellTiter-Glo viability, 72 h; at 44.8 µM (top of the series). The procedure, abridged: as §3
The next test relates to HEK293. The test can be described thus: Cytotoxic Profiling of Annotated Libraries Using Quantitative High-Throughput Screening (AID 1296008). Also: nearly all actives have a fitted effect of over 60% in size. As to max response: % is scaled to controls: 0 for no effect and ±100 for the full control effect. To be noted: Five cell lines viability, CellTiter-Glo ATP luminescence, 48-72 h; max response: hits give low values. In short, it runs like this: as §2

With `COc1ccc(C(Cl)=C(c2ccc(OC)cc2)c2ccc(OC)cc2)cc1`, the Potency with TAB109 was 3.55 µM (active); in the test with TAB165 it was 2.51 µM (active). Moreover, the result in the test on CRL-7250 was inactive. Further, the max response in the test with HaCat [1] was -3.14%; in the test with KB-3-1, 9.01%; in the test with NIH3T3 [2] it was -2.4%. Also, the Potency result in the test with MCC-13, in the test on MCC-26, with MKL-1, with MKL-2, in the test with UISO and in the test on WaGa was “inactive” throughout. The Potency entry with C33A and in the test on CAOV3 was “inactive” each time.

`CC(C)NCC(O)c1ccc2ccccc2c1` (configuration not stated): the Potency in the test with TAB109 is 8.91 µM (active); with TAB113, 4.47 µM (active); in the test on TAB165 it was 10 µM (active); in the test with W2, 1.9 µM (active). Further, in the test on CRL-7250, the max response is 3.16%. Moreover, the result in the test with HaCat [1], with NIH3T3 [2], in the test on HACAT [3] and with NIH3T3 [4] was inactive. The Potency entry in the test on MCC-13, in the test on MCC-26, in the test on MKL-1, in the test on MKL-2, with UISO and in the test on WaGa was “inactive” each time. In addition, the Potency entry with C33A and with CAOV3 was “inactive” each time.

`N/C(=N\N=C\c1ccc(Cl)cc1)N/N=C/c1ccc(Cl)cc1`: the figures for the Potency in the test on TAB109 and in the test with TAB165 were 6.31 µM (active) and 3.98 µM (active), respectively. Moreover, the call in the test on CRL-7250, in the test with HaCat [1] and in the test with HACAT [3] was inactive. The max response with NIH3T3 [2] is -19%. Besides, the Potency entry with MCC-13, in the test on MCC-26, in the test on MKL-1, in the test on UISO, with WaGa and in the test with C33A was “inactive” each time. In the test with CAOV3, the Potency result is “inactive”.

With `COc1ccc(/C=N/NC(=O)c2ccncc2)cc1OC`, the Potency result in the test with TAB109, with TAB113, in the test on TAB165, in the test on W2, with MCC-13 and with MCC-26 was “inactive” in each case. Besides, the Potency result in the test with MKL-1, with MKL-2, in the test on UISO, with WaGa, with C33A and in the test with CAOV3 was “inactive” in each case. Besides, the max response with HEK293 is -3.6%; with KB-3-1 it was 0.981%; in the test on NIH3T3 [2], -0.709%. For the same compound, the compound was called inactive with HaCat [1] and with HACAT [3].

For the compound `CCC(C(=O)OCCOCCN(CC)CC)c1ccccc1` (configuration not stated), the Potency result in the test with TAB113, with TAB165, in the test with MCC-13, in the test on MCC-26, in the test on MKL-1 and in the test on MKL-2 was “inactive” each time. Moreover, the Potency entry in the test with UISO, in the test on WaGa, with C33A and in the test with CAOV3 was “inactive” throughout. Moreover, in the test on W2, the Potency was 12 µM (active). For the same compound, the max response was -19.3% in the test on HEK293 and 16.3% in the test on KB-3-1. Besides, the call in the test on HaCat [1], in the test with NIH3T3 [2], in the test with HACAT [3] and in the test with NIH3T3 [4] was inactive.

As for `CO[C@]12C[C@@H](COC(=O)c3cncc(Br)c3)CN(C)[C@@H]1Cc1cn(C)c3cccc2c13`, the Potency result with TAB113, with MCC-13, in the test on MCC-26, in the test with MKL-1, in the test with MKL-2 and in the test with UISO was “inactive” each time. The Potency result in the test with WaGa, in the test with C33A and with CAOV3 was “inactive” each time. The Potency in the test on W2 was 6.75 µM (active). Besides, the max response is -26.4% in the test on HEK293 and 0.842% with NIH3T3 [2]. The outcome in the test with HaCat [1] and in the test on HACAT [3] was inactive.
